The list is not random: actives were taken first. Their share in the collection is about 6.7%.
BoNT A protease: inhibitors of Botulinum neurotoxin A light chain protease; inhibition, % at 10 µM; multiplex microsphere protease substrate cleavage, flow cytometry; AID 588499; 360,000 tested, 0.17% active; further: plate controls were buffer without enzyme for full effect and enzyme alone for no effect
Bead autofluor: counter-screen for toxin protease inhibitors: compound fluorescence; compound autofluorescence counterscreen, microsphere flow cytometry; active compounds read high; fluorescence intensity (no concentration beside the values); 360,000 tested, 3.1% active; AID 624483; in the data active means fluorescence intensity above about 16000; inconclusive means no clear call, values can overlap the other calls
FBA Mtb inh: inhibitors of M. tuberculosis fructose-bisphosphate aldolase; 360,000 tested, 2.3% active; purified M. tuberculosis FBA, fluorescence read-out; P9WQA3; AID 588726; inhibition, % at 1 µM; in the data active means inhibition above about 27%;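 further: 0% = vehicle and 100% = reference inhibitor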
Target sequence (P9WQA3 whole entry, looked up): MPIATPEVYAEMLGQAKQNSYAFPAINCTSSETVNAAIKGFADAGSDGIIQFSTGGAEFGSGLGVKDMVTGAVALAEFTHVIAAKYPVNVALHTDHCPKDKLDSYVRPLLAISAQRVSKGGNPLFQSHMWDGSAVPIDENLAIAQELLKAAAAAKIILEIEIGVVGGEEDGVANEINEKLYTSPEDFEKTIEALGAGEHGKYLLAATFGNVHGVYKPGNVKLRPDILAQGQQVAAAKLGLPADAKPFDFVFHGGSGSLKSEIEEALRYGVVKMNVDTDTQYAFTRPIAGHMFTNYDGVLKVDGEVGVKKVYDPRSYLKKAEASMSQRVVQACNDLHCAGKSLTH
GDH-TPI inh: counter-screen for M. tuberculosis FBA inhibitors: GDH-TPI coupled enzymes. GDH-TPI coupled enzyme counterscreen, NADH absorbance. inhibition, % at 4.8 µM. 360,000 tested, 1.2% active; in the data active means inhibition above about 30%;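 further: 0% = DMSO wells and 100% = wells lacking the enzyme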
Anthrax LF prot: inhibitors of Bacillus anthracis lethal factor protease; multiplex microsphere protease cleavage assay, LF; P15917; inhibition, % at 10 µM; 360,000 tested, 0.12% active; AID 588501; further: plate controls were buffer without enzyme for full effect and enzyme alone for no effect
BoNT F protease: inhibitors of Botulinum neurotoxin F light chain protease. Multiplex microsphere protease cleavage assay, flow cytometry. inhibition, % at 10 µM. 360,000 tested, 0.22% active; in the data active means inhibition above about 35%, passing the limit was not always enough; inconclusive means no clear call, values can overlap the other calls; further: plate controls were buffer without enzyme for full effect and enzyme alone for no effect
The depositor's hits bear a star. Unless noted, no stated cut-off is given here; in the data, active means inhibition above about 30%; inconclusive means no clear call, values can overlap the other calls; inactive means below that.

How did COC(=O)Cn1c2ccccc2c(=O)n1C(C)CBr (stereo not drawn) do in these assays?
BoNT A protease: -0.2; Bead autofluor: 5887; Anthrax LF prot: -7.4; BoNT F protease: -2.6

How did C=CCN1C(=O)c2ccc(C(=O)N(C)CC(=O)Nc3ccccc3Cl)cc2C1=O do in these assays?
BoNT A protease: -0.4; Bead autofluor: 5728; FBA Mtb inh: 2.9; GDH-TPI inh: 7.8; Anthrax LF prot: 0.8; BoNT F protease: -0.2

How did Cc1csc2ncc(C(=O)N3CCCc4ccccc43)c(=O)n12 do in these assays?
BoNT A protease: -0.2; Bead autofluor: 5816; FBA Mtb inh: 5.7; GDH-TPI inh: 36.5*; Anthrax LF prot: -5.6; BoNT F protease: 0.3

How did CC(=NCc1ccccc1)c1ccc(O)cc1O do in these assays?
BoNT A protease: 0.2; Bead autofluor: 3928; FBA Mtb inh: -1.3; GDH-TPI inh: 33.6*; Anthrax LF prot: -4.2; BoNT F protease: 4.0

Results for CCOC(=O)c1sc2c(c1C)c(=O)c(C(=O)OCC)cn2CC ?
BoNT A protease: 1.1; Bead autofluor: 19706*; FBA Mtb inh: 3.6; GDH-TPI inh: 10.5; Anthrax LF prot: -3.7; BoNT F protease: 3.9

How did COc1ccc(CNC(=O)CN(Cc2ccccc2)S(=O)(=O)c2ccc(Cl)cc2)cc1 do in these assays?
BoNT A protease: -1.4; Bead autofluor: 22889*; FBA Mtb inh: -1.9; GDH-TPI inh: -4.3; Anthrax LF prot: -0.9; BoNT F protease: -2.8

What do the screens show for `CCOc1cc2[nH]c(=S)n(CCN3CCC(C)CC3)c(=O)c2cc1OCC`?
BoNT A protease: -1.6; Bead autofluor: 10801; FBA Mtb inh: 2.4; GDH-TPI inh: 8.7; Anthrax LF prot: -11.6; BoNT F protease: 4.3

What do the screens show for `Cc1ccc2[nH]cc(C(=O)NCc3cccs3)c(=O)c2c1`?
BoNT A protease: -0.2; Bead autofluor: 10467; FBA Mtb inh: 0.2; GDH-TPI inh: -4.1; Anthrax LF prot: -0.2; BoNT F protease: 0.0

How did CC(C)CCOc1cccc(OCC(=O)Nc2ccncc2)c1 do in these assays?
BoNT A protease: -1.1; Bead autofluor: 5563; FBA Mtb inh: -1.0; GDH-TPI inh: -3.4; Anthrax LF prot: -3.6; BoNT F protease: -6.7

Results for Cc1ccc(Oc2nc3ccccn3c(=O)c2/C=C(\C#N)C(=O)NC2CCS(=O)(=O)C2)cc1 (stereo not drawn) ?
BoNT A protease: -0.6; Bead autofluor: 5759; FBA Mtb inh: 11.1; GDH-TPI inh: -2.4; Anthrax LF prot: -6.2; BoNT F protease: -2.7

How did CC(=O)c1cccc(N(CC(=O)N2CCCCC2)S(C)(=O)=O)c1 do in these assays?
BoNT A protease: inconclusive; Bead autofluor: 24555*; FBA Mtb inh: -1.6; GDH-TPI inh: 1.4; Anthrax LF prot: -2.4; BoNT F protease: 0.3

Results for COc1ccccc1C(=O)N/N=C/C(C)=C/c1ccccc1 ?
BoNT A protease: -5.9; Bead autofluor: 5028; FBA Mtb inh: -5.2; GDH-TPI inh: 32.2*; Anthrax LF prot: -15.7; BoNT F protease: -18.8

Results for Brc1ccc(-n2c(SCc3nc4ccccc4[nH]3)nnc2-c2ccncc2)cc1 ?
BoNT A protease: 0.8; Bead autofluor: 2809; FBA Mtb inh: 2.4; GDH-TPI inh: 0.0; Anthrax LF prot: 0.7; BoNT F protease: -13.0

Results for COc1ccc(-c2noc(C3CCCN(S(=O)(=O)c4cccc(Cl)c4C)C3)n2)cc1OC (stereo not drawn) ?
BoNT A protease: -2.4; Bead autofluor: 17219*; FBA Mtb inh: 2.5; GDH-TPI inh: 7.5; Anthrax LF prot: -0.5; BoNT F protease: -4.1

Results for CCCN1C(=O)C(=O)c2cc(Cl)ccc21 ?
BoNT A protease: -0.6; Bead autofluor: 3888; FBA Mtb inh: 2.1; GDH-TPI inh: 2.1; Anthrax LF prot: -8.1; BoNT F protease: 2.0

How did CNC(=S)N/N=C/c1ccc(-c2cccc(C(=O)O)c2)o1 do in these assays?
BoNT A protease: -0.3; Bead autofluor: 4988; FBA Mtb inh: 6.8; GDH-TPI inh: 84.8*; Anthrax LF prot: -3.4; BoNT F protease: -0.3

What do the screens show for `Cc1cccc(NC(=O)c2cnc3n(c2=O)CCS3)c1`?
BoNT A protease: inconclusive; Bead autofluor: 20823*; FBA Mtb inh: -2.4; GDH-TPI inh: 13.1; Anthrax LF prot: -4.2; BoNT F protease: -2.5

How did Cc1ccc(S(=O)(=O)Nc2cc(C(F)(F)F)ccc2N2CCOCC2)cc1C do in these assays?
BoNT A protease: -0.7; Bead autofluor: 2435; FBA Mtb inh: -0.8; GDH-TPI inh: 7.1; Anthrax LF prot: -0.8; BoNT F protease: -11.3

What do the screens show for `O=C(NNc1nc(-c2ccccc2)cs1)c1ccccc1`?
BoNT A protease: 0.5; Bead autofluor: 22139*; FBA Mtb inh: 2.3; GDH-TPI inh: 3.8; Anthrax LF prot: -10.8; BoNT F protease: -3.1

How did Nc1ccc(Br)cc1 do in these assays?
FBA Mtb inh: 2.3; GDH-TPI inh: 4.4

How did CCc1ccc(-c2cc(C)no2)cc1S(=O)(=O)Nc1ccc(Cl)cn1 do in these assays?
BoNT A protease: 1.1; Bead autofluor: 4214; FBA Mtb inh: 1.2; GDH-TPI inh: 3.1; Anthrax LF prot: 3.5; BoNT F protease: 1.4

How did CC1=C(C)CC(C(=O)NCc2ccc3c(c2)OCO3)C(C(=O)O)C1 (stereo not drawn) do in these assays?
BoNT A protease: 0.6; Bead autofluor: 11800; FBA Mtb inh: -0.5; GDH-TPI inh: 2.1; Anthrax LF prot: -2.2; BoNT F protease: -2.6

What do the screens show for `CC(C)Oc1ccc(CSc2ncn[nH]2)cc1`?
BoNT A protease: -0.9; Bead autofluor: 3332; FBA Mtb inh: 2.6; GDH-TPI inh: 6.3; Anthrax LF prot: -1.6; BoNT F protease: -2.3

What do the screens show for `Cc1cc(=O)oc2cc(OC(=O)CCN3C(=O)c4ccccc4C3=O)ccc12`?
BoNT A protease: 2.0; Bead autofluor: 22230*; FBA Mtb inh: active; GDH-TPI inh: 5.6; Anthrax LF prot: -4.4; BoNT F protease: 1.5

What do the screens show for `Cc1onc(-c2ccccc2Cl)c1C(=O)N1CC(C)OC(C)C1` (stereo not drawn)?
BoNT A protease: inconclusive; Bead autofluor: 23411*; FBA Mtb inh: 0.4; GDH-TPI inh: -9.2; Anthrax LF prot: -5.7; BoNT F protease: -3.0

Results for CC(C)CNC(=O)/C=C/C=C/c1ccc2c(c1)OCO2 ?
BoNT A protease: -0.3; Bead autofluor: 4242; FBA Mtb inh: 8.3; GDH-TPI inh: 38.9*; Anthrax LF prot: 2.0; BoNT F protease: -7.9

How did CCN(CC)c1nc(N)nc(NS(=O)(=O)c2ccc(Cl)cc2)n1 do in these assays?
BoNT A protease: inconclusive; Bead autofluor: 19449*; FBA Mtb inh: 2.7; GDH-TPI inh: -9.7; Anthrax LF prot: 2.1; BoNT F protease: 6.4

What do the screens show for `CC(=O)Nc1ccc2c3c(cccc13)C(=O)N(c1ccccc1)C2=O`?
BoNT A protease: -0.2; Bead autofluor: 4004; FBA Mtb inh: active; GDH-TPI inh: 12.3; Anthrax LF prot: -1.1; BoNT F protease: 0.8

How did N#Cc1c(OCC(=O)c2ccccc2)nc2c(c1-c1ccco1)CCc1ccccc1-2 do in these assays?
BoNT A protease: 5.1; Bead autofluor: 18221*; FBA Mtb inh: 11.9; GDH-TPI inh: 2.5; Anthrax LF prot: -14.5; BoNT F protease: 7.0

What do the screens show for `COc1ccc(N2C(=O)c3ccccc3S2(=O)=O)cc1`?
BoNT A protease: 0.2; Bead autofluor: 4249; FBA Mtb inh: -6.0; GDH-TPI inh: -6.2; Anthrax LF prot: 0.7; BoNT F protease: 3.3

Compound activity as filed in PubChem.
